Measurements reported in PubChem BioAssay (NCATS).
Unmarked numbers belong to inactive results. Results filed as inconclusive are left out. Where a call stands in place of a potency, no number is given. Calls of active or inactive are those of the source. Unless noted, the call rests on the fitted dose curve; in most records, active means well fitted curve in the direction sought with a large enough effect; inconclusive means small, poorly fitted or top-dose-only effect, or another doubt; inactive means no such curve, though single readings can be large; an effect the other way counts as inactive or inconclusive.

Columns and labels:
[1] = Confirmation and Secondary Assay for Modulators of Hemoglobin Beta Chain Splicing at IVS2 654 locus (AID 910);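 further: HeLa cells stably carrying EGFP split by mutant beta-globin IVS2-654 intron; per-well total GFP intensity by laser scanning cytometry after 2-day treatment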
In short: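 Readout: per-well total peak green fluorescence (488 nm ex, 500–520 nm em) from objects 5–250 µm, reflecting correct splicing of an EGFP-654 reporter. Compounds were applied for 2 days at 37 °C to overnight-plated HeLa EGFP-654 cells; controls were DMSO and 500 nM IVS2-654 PNA.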

[2] = Confirmation and Secondary Assay for Modulators of Hemoglobin Beta Chain Splicing at IVS2 705 locus (AID 930);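 further: HeLa cells stably expressing the EGFP-705 splicing reporter; GFP fluorescence per well restored by corrected splicing of the IVS2-705 intron in EGFP; series mostly up to about 46 µM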
In short: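 Fluorescence gain (488 nm laser, 500-520 nm PMT) reflects restored correct splicing of a mutant IVS2-705 intron inside EGFP in stably transfected HeLa cells after 2-day compound treatment.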

[3] = qHTS assay for cell viability of HEK293 cells (AID 743288); conditions: ATP luminescence (CellTiter-Glo), 18 h; max response: hits give low values; further: nearly all actives have a fitted effect of over 50% in size
In short: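 HEK293 parental, 2,000 cells/well; ≥5 h pre-incubation 37 C; pintool compound addition; 18 h, 37 C; CellTiter-Glo 30 min RT; luminescence read.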

[4] = qHTS assay for cell viability of the p53RE-bla HCT-116 cell line (AID 743292); further: nearly all actives have a fitted effect of over 55% in size
In short: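 ATP-based luminescence, 16 h compound exposure at 37 C, p53RE-bla HCT-116 cells at 4,000/well.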

[5] = qHTS assay for small molecule activators of the human pregnane X receptor (PXR) signaling pathway (AID 720659; call rule not given here)
[6] = biological target: Tyrosyl-DNA phosphodiesterase 1 (Homo sapiens) (UniProt Q9NUW8); test: Confirmation Assay for Inhibitors of Tyrosyl-DNA Phosphodiesterase (TDP1) (AID 489007); conditions: recombinant human TDP1 enzymatic activity, dose-response; further: potency means the concentration at half of the fitted maximal effect; nearly all actives have a fitted effect of over 40% in size
Tyrosyl-DNA phosphodiesterase 1 (Homo sapiens), sequence (Q9NUW8 whole entry, looked up): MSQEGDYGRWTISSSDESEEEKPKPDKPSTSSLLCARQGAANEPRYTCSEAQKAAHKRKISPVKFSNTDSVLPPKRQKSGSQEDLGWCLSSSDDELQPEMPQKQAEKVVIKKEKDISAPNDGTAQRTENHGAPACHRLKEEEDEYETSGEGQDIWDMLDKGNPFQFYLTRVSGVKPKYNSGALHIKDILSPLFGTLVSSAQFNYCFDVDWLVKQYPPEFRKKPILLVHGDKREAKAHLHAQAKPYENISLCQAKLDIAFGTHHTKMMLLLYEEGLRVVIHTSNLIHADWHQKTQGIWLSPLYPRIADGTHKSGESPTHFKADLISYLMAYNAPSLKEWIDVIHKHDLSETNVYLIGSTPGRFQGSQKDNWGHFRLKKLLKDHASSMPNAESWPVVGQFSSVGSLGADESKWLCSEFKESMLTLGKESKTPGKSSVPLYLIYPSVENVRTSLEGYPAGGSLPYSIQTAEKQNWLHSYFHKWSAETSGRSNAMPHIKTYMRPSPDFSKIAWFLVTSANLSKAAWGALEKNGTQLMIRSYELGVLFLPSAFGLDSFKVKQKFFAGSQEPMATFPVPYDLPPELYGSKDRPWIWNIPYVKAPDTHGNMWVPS
In short: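 Confirmation of primary-screen follow-ups in a qHTS format. Substrate cleavage by Tdp1 (1 nM) of a 3'-phosphotyrosine-FITC, 5'-biotin oligo (15 nM) was monitored as decreased AlphaScreen signal after a 5 min room-temperature reaction.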

## N[C@@H](Cc1ccccc1)C(=O)O
[1]
  outcome: inactive
[2]
  outcome: inactive
[3]
  max response: 2.21%
[4]
  Potency: inactive
[5]
  outcome: inactive

## O=C(O)[C@@H](O)[C@@H](O)[C@H](O)[C@H](O)CO
[6]
  Potency: 5.01 µM (active)
